Bioassay records (PubChem)
Most compounds without a hit are left out; they make up all but 19% or so of the library.
IL-1B inflam inh: qHTS for Inhibitors of Inflammasome Signaling: IL-1-beta AlphaLISA Primary Screen | 360,000 compounds, 4.7% hits | THP-1 LPS/ATP IL-1B secretion, AlphaLISA, 16 h; active compounds read low | activity change, % at 57.5 µM; in the data active = activity change below about -50%; inconclusive = mostly about -30% to -49%
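Secreted IL-1B measured by AlphaLISA bead assay after 16 h compound exposure of THP-1 cells; compounds (final up to 57.5 uM) added 1 h before LPS (250 ng/mL) and ATP (1.25 mM) stimulation; lower signal means less secretion.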
DT40 TDP1 CPT: qHTS for Inhibitors of human tyrosyl-DNA phosphodiesterase 1 (TDP1): qHTS in cells in presence of CPT; AID 686979, 2013; chicken DT40 Tdp1-/-;hTDP1 cells + 20 nM CPT, ATP luminescence, 48 h; Potency, µM (doses to about 46.2 µM), for inactives: at the top dose activity change, negative = growth inhibition, usual class: inhibitors; 420,000 compounds, 12% hits; also: potency is read from the fitted curve at half-maximal effect; nearly all actives have a fitted effect of over 55% in size
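Cell growth measured by CellTiter-Glo luminescence after a minimum 48 h, 37 C compound exposure with 20 nM CPT in Tdp1-knockout DT40 cells stably expressing hTDP1, seeded 400/well; qHTS titration format.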
HT1080 IDH1KD tx: qHTS for induction of synthetic lethality in tumor cells producing 2HG: qHTS for the HT-1080-IDH1KD cell line. HT-1080 IDH1 knockdown viability, ATP luminescence, 48 h. Potency, µM (top dose mostly 46.1 µM), for the others: top-dose activity, negative = toxicity, usual class: cytotoxic. 360,000 compounds, 2% hits. AID 686971, 2013;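 also: potency is read from the fitted curve at half-maximal effect; 0% = DMSO wells and -100% = cell-free medium wells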
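IDH1KD HT-1080 cells, 750/well, RPMI + 5% FBS; compound pinned after 2 h settling; 48 h, 37 °C; CellTiter-Glo luminescence; % activity normalised to DMSO and no-cell wells; curves fitted, classed by r2 and efficacy.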
HT1080-NT tox: qHTS for induction of synthetic lethality in tumor cells producing 2HG: qHTS for the HT-1080-NT fibrosarcoma cell line; HT-1080-NT fibrosarcoma viability, CellTiter-Glo ATP luminescence, 48 h; Potency, µM (top dose mostly 46.1 µM), without a hit: top-dose activity, negative = less viability, hits mostly cytotoxic; 360,000 compounds, 1.6% hits; AID 686970, 2013;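 also: NT is the 2HG producing partner of a matched IDH1 knockdown line; potency is read from the fitted curve at half-maximal effect; 0% = DMSO-treated cells and -100% = media-only wells without cells; nearly all actives have a fitted effect of over 55% in size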
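Toxicity toward the 2HG-producing NT line was scored as %Activity, normalised to DMSO and no-cell wells, from CellTiter-Glo luminescence after 48 hours' treatment.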
DT40 TDP1 no CPT: qHTS for Inhibitors of human tyrosyl-DNA phosphodiesterase 1 (TDP1): qHTS in cells in absence of CPT; DT40 Tdp1-/- hTDP1 cells, no CPT, ATP luminescence, 48 h; Potency, µM (doses to about 46.2 µM), for the others: at the top dose activity change, negative = growth inhibition, actives largely listed as inhibitors; 420,000 compounds, 15% hits; also: potency is read from the fitted curve at half-maximal effect; nearly all actives have a fitted effect of over 55% in size
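A cellular qHTS used chicken DT40 cells lacking endogenous Tdp1 but carrying stably transfected human TDP1. Compounds were applied without camptothecin, and cell growth kinetics were judged by ATP-dependent luminescence after ≥48 hr.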
Active calls of the source: *; ? = inconclusive; . = not tested or not shown; [ ] = dose if it differs, or a comment. Unless noted, calls follow the shape of the dose curve; as a rule, active = well fitted curve in the direction sought with a large enough effect; inconclusive = small, poorly fitted or top-dose-only effect, or another doubt; inactive = no such curve, though single readings can be large; an effect the other way counts as inactive or inconclusive. Unless noted, % is scaled to controls: 0 for no effect and ±100 for the full control effect.

SMILES | IL-1B inflam inh | DT40 TDP1 CPT | HT1080 IDH1KD tx | HT1080-NT tox | DT40 TDP1 no CPT
Cc1cnc(NC(=O)c2cncc(Br)c2)s1 | -10 | -13% | 20% | ? | -22%
Brc1ccc2[nH]c3c(c2c1)CCC3 | -21 | -5% | -21% | -13% | -12%
CCNC(=O)C1(C)CCN(Cc2ccc(-c3ccccc3)cc2)C1 (configuration not stated) | -8 | ? | -19% | -25% | 21µM*
CCc1c(C)nc2cc(-c3ccc(OC)c(OC)c3)nn2c1NCC1CC1 | -94* | 13µM* | -15% | -10% | 16µM*
Cn1c(=O)[nH]c(=O)c2c1nc([N+](=O)[O-])n2Cc1ccccc1 | . | 0.65µM* | 3.3µM* | 2.6µM* | 1µM*
CSc1nc(C)cc(SCC(=O)N/N=C/c2ccccc2)n1 | 8 | -8% | -1% | 8% | -27%
Cc1ccc(Cl)cc1-n1ncc2c(NNC(=O)c3ccco3)ncnc21 | -4 | 2% | 9% | 12% | -20%
CC1(c2nnc(-c3ccc(Cl)cc3)o2)CC(c2ccc(Cl)cc2)=NO1 (configuration not stated) | -9 | -20% | 12% | 12% | -10%
CCOC(=O)c1cc(-c2ccccc2)sc1NC(=O)CCN1C(=O)c2ccccc2C1=O | 3 | -20% | 22% | 20% | ?
COc1ccc2[nH]cc(CCNC(=O)Nc3cccc(F)c3)c2c1 | . | ? | . | . | -17%
O=S(=O)(c1ccccc1)N1CCC2(CC1)OCCN2S(=O)(=O)c1cccs1 | 13 | ? | -7% | -2% | 21µM*
COC(c1ccccc1)c1nnc(CCC(=O)N(C)CCOc2ccccc2)o1 (configuration not stated) | -59* | 15% | -8% | -1% | ?
Cc1cccc(Oc2ccc3c(c2)Oc2ccccc2NC3=O)c1 | . | 16µM* | . | . | ?
O=C(NCc1ccccn1)[C@@H]1CCCN1C(=O)[C@@H]1CCCN1C(=O)c1cccc2ccccc12 | -1 | -12% | 15% | 1% | -22%
COc1ccc(CN2C(=O)CCCc3ccccc32)cc1 | 0 | ? | ? | -19% | 21µM*
CCCCNC(=O)CSc1nc2ccccc2nc1Cc1ccc(Cl)cc1 | . | -5% | . | . | -8%
COc1ccc(-c2ccc3c(N)c(C(=O)Nc4ccc(C)cc4C)sc3n2)cc1OC | . | 4.1µM* | . | . | ?
CC1CCCN(CCCNC(=O)c2cc3c(s2)-c2ccccc2OC3)C1 (configuration not stated) | -77* | ? | ? | 21µM* | ?
COc1ccc(Cn2c(=O)n(Cc3ccco3)c(=O)c3oc4ccccc4c32)cc1 | . | ? | . | . | 23µM*
Cc1cccc(-c2c3c(=O)n(C)c(=O)n(C)c3cn2-c2ccc(O)cc2)c1 | 7 | ? | -10% | -7% | ?
CC(C)C(=O)NS(=O)(=O)c1ccc(N)cc1 | 32 | 2% | 2% | 13% | 2%
COc1cc(C(=O)Nc2ccc(NC(=O)C3CCCCC3)nc2)cc(OC)c1OC | -1 | ? | ? | ? | 18µM*
CCOc1ccc(Nc2ccc3nonc3c2[N+](=O)[O-])cc1 | -11 | 4% | 21% | 13% | ?
CCN(CC)S(=O)(=O)c1ccc(O)c(NS(=O)(=O)c2ccccc2F)c1 | -9 | ? | -4% | 0% | -27%
Cc1cc(C(=O)CSc2nc3ccccc3c(=O)n2C)c(C)n1Cc1ccc2c(c1)OCO2 | -19 | 5.8µM* | 5.8µM* | 1% | 6.5µM*
SMILES | IL-1B inflam inh | DT40 TDP1 CPT | HT1080 IDH1KD tx | HT1080-NT tox | DT40 TDP1 no CPT
O=C(N/N=C/c1cc([N+](=O)[O-])ccc1O)c1cccc(NC(=O)c2cccc(Cl)c2)c1 | 92 | 5.2µM* | -13% | -1% | 3.3µM*
Cc1ccc(OCCNS(=O)(=O)c2ccc(N3CCCC3=O)cc2)cc1 | 9 | 6.5µM* | -6% | -8% | 5.8µM*
Cc1ccccc1/C=C/C1=NCCN1 | -92* | -14% | 0% | 0% | 0%
CCCCc1ccc(S(=O)(=O)NCCCN2CCCC2=O)cc1 | 14 | ? | 5% | -19% | 13µM*
COc1ccc(-c2nnc(-c3cc4ccccc4oc3=O)o2)cc1 | -10 | -5% | 4% | 4% | ?
Cc1nnc(N2CCC(C(=O)NCCc3ccccc3)CC2)c2nn(-c3ccc(Cl)cc3)c(C)c12 | . | 15µM* | . | . | 21µM*
Cc1ccccc1C1CC(c2ccc(F)cc2)Nc2nc(N)nn21 (configuration not stated) | 0 | 21µM* | 0% | -4% | ?
Cc1ccc(C)c(CN2CCC(CNC(=O)Nc3ccc(Cl)cc3)CC2)c1 | -95* | 21µM* | -13% | -1% | ?
COCCNC(=S)N1CCC(C(=O)c2ccc3c(c2)OCCO3)CC1 | 23 | -22% | 3% | 1% | ?
CC(OC(=O)C1=COCCO1)C(=O)NC1CCCC(C)C1C (configuration not stated) | 2 | 6% | -4% | 0% | -1%
CC(C)CCN1CCC(N)=NC1=O | 15 | 3% | 14% | 14% | 2%
COc1cccc(N2CCN(C(=O)CCC(=O)c3ccc(Cl)s3)CC2)c1 | -5 | 6% | -1% | 7% | -7%
CCN(CC)C(=O)Cn1cc(C(=O)C(=O)NCc2ccccn2)c2ccccc21 | -13 | 3% | -2% | -1% | 27%
Cc1ccc(/C=C/C(=O)c2ccccc2)cc1 | -67* | ? | . | . | ?
CN1CCCC1CCNc1ccc2c(=O)c3ccccc3oc2c1 (configuration not stated) | -83* | ? | -3% | -9% | 18µM*
CCOC(=O)c1sc2nc(C)c([N+](=O)[O-])c(COC)c2c1N | 42 | -14% | 0% | 2% | -25%
